Molecules are shown by their SMILES. Values joined by “and” are separate entries in the source; they are usually repeats but may differ in a detail not shown here. Identical values can stand only once. Some compounds were tested as several samples or in several runs, with calls that do not always agree. Active and inactive are the calls of the source. The calls were made as follows: active = hit-call score of the fitted dose curve at least 0.9, where 1 is the maximum; inactive = score below 0.9.

This assay can be described thus: ATG_CRE_CIS: Attagene CIS-FACTORIAL HepG2 Assay for human cAMP Responsive Element (CRE) binding protein 3 (AID 2282926). Conditions: HepG2 CRE cis-reporter, Attagene multiplexed mRNA; actives raise or lower the signal. Summed up: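 Endogenous CRE-binding activity in HepG2 is reported through a cis-regulated transfected reporter. Following a day of exposure, mRNA levels are determined by reverse transcription PCR and fluorescent fragment analysis; fits run in both directions versus DMSO.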
On to `COC(=O)C(F)(F)C(F)(F)C(F)(F)C(F)(F)C(F)(F)F`, for which the compound was called inactive.
On the same count and under the same terms, to `CC1COCc2cc3c(cc21)C(C)(C)C(C)C3(C)C` (configuration not stated) belongs “inactive”.
`Brc1cc(Br)c(Oc2c(Br)cc(Br)c(Br)c2Br)cc1Br`: the call was inactive.
The same measure, in the same setting: the value for `O=C(Nc1cccc([N+](=O)[O-])c1)c1cc2ccccc2cc1O` was “inactive”; that for `CCCCCCCCCCCC(=O)O` was “inactive”; that for `O=CC(F)(F)C(F)(F)C(F)(F)C(F)F` was “inactive”.
The same measure, in the same setting: the value for `O=S(=O)(O)c1ccccc1` was “inactive”; that for `NCCN` was “inactive”.
One may read the AC50 as the midpoint of the concentration-response curve, whichever way the signal moves. For `CCCCCCCCCCCC[N+](C)(C)Cc1ccccc1`, the AC50 was 19.5 µM (active) and the compound was called inactive.
Consider `O=C1C=CC(=O)N1c1cccc(N2C(=O)C=CC2=O)c1`, for which the compound was classed as inactive.
The same measure, in the same setting: to `COc1cccc(O)c1` belongs “inactive”; to `CCCCCCCCCCCCCCCC(=O)OC`, “inactive”.
On the same count and under the same terms, the value for `COCC1CCC(CO)CC1` (configuration not stated) was “inactive”.
The same measure, in the same setting: to `c1ccc(CNc2ncnc3c2ncn3C2CCCCO2)cc1` (configuration not stated) belongs “inactive”.
For the compound `C=C(c1ccc(C(=O)O)cc1)c1cc2c(cc1C)C(C)(C)CCC2(C)C`, the AC50 was 31.9 µM (active) and the outcome was inactive.
Take `CC1=NN(c2ccccc2)C(=O)C1`: the outcome was inactive.
On to `NC(=NCCCCCCN=C(N)/N=C(\N)Nc1ccc(Cl)cc1)/N=C(\N)Nc1ccc(Cl)cc1`, for which the AC50 is 24 µM (active) and the compound was classed as inactive.
As for `c1cc2cccc3c4cccc5cccc(c(c1)c23)c54`, the compound was called inactive.
The same measure, in the same setting: to `O=S(=O)(O)c1ccc2cc(O)ccc2c1` belongs “inactive”; to `FC(F)(F)C(F)(F)C(F)(F)C(F)(F)I`, “inactive”; to `CC(C)(C)c1ccc(CCC=O)cc1`, “inactive”.
For `C=COC(=O)C(C)(C)CCCCCC`, the compound was classed as inactive.
For `Nc1ccc(O)c(C(=O)O)c1`, the compound was classed as inactive.
For `CC(C)(C)c1ccc(O)c(O)c1`, the AC50 was 47.8 µM (active) and 181 µM (active); the compound was called inactive.
For the compound `OCC(F)(F)C(F)(F)C(F)(F)C(F)(F)C(F)(F)C(F)(F)C(F)(F)C(F)(F)C(F)(F)C(F)(F)C(F)(F)F`, the outcome was inactive.
On the same count and under the same terms, the value for `Oc1c(Cl)cc(Cl)cc1Sc1cc(Cl)cc(Cl)c1O` was “inactive”.
Still for that read-out and setting: to `O=C(O)c1cccc(C(=O)O)n1` belongs “inactive”.
The same measure, in the same setting: the value for `CCOC(=O)c1nc(C(Cl)(Cl)Cl)n(-c2ccc(Cl)cc2Cl)n1` was “inactive”; that for `O=C1Cc2ccccc2N1c1c(Cl)cccc1Cl` was “inactive”; that for `O=C1OC(=O)c2cc(-c3ccc4c(c3)C(=O)OC4=O)ccc21` was “inactive”.
Consider `Cc1cc(=O)oc2cc(O)ccc12`, for which the call was inactive.
For the compound `Cc1ccccc1C(OCCN(C)C)c1ccccc1` (configuration not stated), the compound was called inactive.
Turning to `CNNCc1ccc(C(=O)NC(C)C)cc1`, the result was inactive.
On the same count and under the same terms, the value for `O=C(C=C(O)C(F)(F)F)C(F)(F)F` was “inactive”.
For `COc1cc(OC)nc(NC(=O)NS(=O)(=O)Nc2ccccc2C(=O)N(C)C)n1`, the compound was called inactive.
Same read-out and setting: to `FC(OC(F)(F)C(F)(F)C(F)(F)F)C(F)(F)F` (configuration not stated) belongs “inactive”; to `O=C(O)CCC(F)(F)C(F)(F)C(F)(F)C(F)(F)C(F)(F)F`, “inactive”.
Same read-out and setting: the value for `O=P(O)(O)CCC(F)(F)C(F)(F)C(F)(F)C(F)(F)C(F)(F)C(F)(F)C(F)(F)C(F)(F)F` was “inactive”.

These data come from PubChem BioAssay (EPA / NIEHS).
